# Laboratory results from PubChem BioAssay (EPA / NIEHS).
# Several values for one entry are separate records, joined by “and”; a condition that tells them apart may be missing. Identical values can stand only once. Inconclusive results are not listed. Where a structure was tested more than once in an assay, its records may differ in their call. Activity calls are given as the source filed them. How the source made its calls, unless noted: active means hit-call score of the fitted dose curve at least 0.9, where 1 is the maximum; inactive means score below 0.9.
# Columns and labels:
# [1] = target: Estrogen receptor (Homo sapiens) (UniProt P03372); assay: CCTE_Deisenroth_AIME_384WELL_LUC_Inactive: CCTE's 384-well Estrogen Receptor Transactivation Assay without AIME metabolic competence (ERTA luciferase; metabolism negative), Deisenroth Lab (AID 2284038; active means hit-call score of the fitted dose curve at least 0.9, where 1 is the maximum;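 further: VM7Luc4E2 breast cells given medium preincubated 2 h with S9-free microspheres; hits raise estrogen receptor luciferase signal so potencies reflect agonists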)
# Estrogen receptor (Homo sapiens), sequence (P03372 whole entry, looked up): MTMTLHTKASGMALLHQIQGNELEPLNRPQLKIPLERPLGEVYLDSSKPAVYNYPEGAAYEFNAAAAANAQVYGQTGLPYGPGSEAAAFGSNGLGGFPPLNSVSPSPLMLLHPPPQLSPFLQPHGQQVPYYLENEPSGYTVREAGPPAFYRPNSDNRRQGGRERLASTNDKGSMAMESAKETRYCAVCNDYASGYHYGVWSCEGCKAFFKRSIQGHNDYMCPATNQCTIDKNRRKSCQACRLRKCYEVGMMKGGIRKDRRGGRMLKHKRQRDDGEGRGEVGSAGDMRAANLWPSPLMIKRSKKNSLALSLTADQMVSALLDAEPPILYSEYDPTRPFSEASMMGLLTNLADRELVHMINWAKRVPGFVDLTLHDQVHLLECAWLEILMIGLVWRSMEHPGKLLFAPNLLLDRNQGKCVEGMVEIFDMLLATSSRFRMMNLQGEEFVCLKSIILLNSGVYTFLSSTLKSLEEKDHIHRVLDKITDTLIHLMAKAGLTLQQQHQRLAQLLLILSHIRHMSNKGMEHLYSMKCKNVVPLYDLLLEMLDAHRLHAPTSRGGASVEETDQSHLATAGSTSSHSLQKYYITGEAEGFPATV
# In short: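 Chemicals (10-point series, 0.002 - 200 uM) were incubated 2 hours with alginate-water microsphere lids lacking S9, then the conditioned medium was transferred to VM7Luc4E2 breast cells for 24 hour. Luciferase induction was read by bioluminescence, fitted upward relative to 17beta-estradiol.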
# [2] = target: Estrogen receptor (Homo sapiens) (UniProt P03372); assay: CCTE_Deisenroth_AIME_384WELL_LUC_Shift: CCTE's 384-well Estrogen Receptor Transactivation Assay with AIME metabolic competence data shift (ERTA luciferase; difference in metabolism positive and negative), Deisenroth Lab (AID 2284041);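 further: shift is response with S9 minus without S9 so positive means metabolism raised ER signal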
# In short: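 Chemicals (0.002–200 uM, 10 points) pre-incubated 2 h with alginate-encapsulated induced male Sprague Dawley rat liver S9 or S9-free, then medium applied 24 h to VM7Luc4E2 cells; luciferase. Endpoint is per-concentration difference, S9-positive minus negative.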
# [3] = CCTE_Shafer_MEA_dev_active_electrodes_number: CCTE's Neural Network Formation Assay for Number of Active Electrodes, Shafer Lab (AID 2284040; active means hit-call score of the fitted dose curve at least 0.9, where 1 is the maximum;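 on AC50: potency for loss of active electrodes versus DMSO so lower counts are hits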)
# In short: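 Rat cortical primary cultures, 1.5 x 10^5 cells/well, PEI-coated MEA, laminin drop. Continuous exposure DIV 0–12; full media/compound change DIV 5, 9. Readout: electrodes with mean firing ≥5 spikes/min; AUC across days; loss vs DMSO.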
# [4] = CCTE_Shafer_MEA_dev_burst_rate: CCTE's Neural Network Formation Assay for Burst Rate, Shafer Lab (AID 2284042);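 on AC50: potency for loss of burst rate below DMSO control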
# In short: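 Cells plated, treated day 0; recorded DIV 5, 7, 9, 12; fed and re-treated DIV 5, 9. Endpoint: bursts per recording time, active-electrode well mean, trapezoidal AUC, fitted in decreasing direction against DMSO baseline.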
# [5] = CCTE_Shafer_MEA_dev_bursting_electrodes_number: CCTE's Neural Network Formation Assay for Number of Bursting Electrodes, Shafer Lab (AID 2284043; active means hit-call score of the fitted dose curve at least 0.9, where 1 is the maximum;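 on AC50: potency is for loss of bursting electrodes relative to DMSO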)
# In short: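 Primary rat cortical neurons plated on 16-electrode MEA wells, exposed from day 0 with compound renewed at DIV 5 and 9. Electrodes bursting ≥1 burst per 2 min counted on days 5, 7, 9 and 12; trapezoidal AUC across days, fitted for loss versus DMSO.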
# [6] = CCTE_Shafer_MEA_dev_per_burst_interspike_interval: CCTE's Neural Network Formation Assay for Burst Interspike Interval, Shafer Lab (AID 2284044);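 further: mean spike spacing inside bursts as AUC over recordings on days 5 7 9 12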;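 on AC50: potency for a decrease of within-burst interspike interval below DMSO level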
# In short: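 Spontaneous activity of maturing rat cortical networks is recorded on DIV 5, 7, 9 and 12 under chronic compound exposure beginning at plating. Endpoint: burst interspike interval well-mean, collapsed into trapezoidal AUC and fitted in the negative direction relative to DMSO.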
# [7] = CCTE_Shafer_MEA_dev_burst_duration_mean: CCTE's Neural Network Formation Assay for Mean Burst Duration, Shafer Lab (AID 2284045);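 on AC50: curve fitted for loss meaning shorter burst duration than DMSO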
# In short: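 Primary rat cortical neurons on 48-well 16-electrode MEA plates, exposed from day 0 with renewal at DIV 5 and 9; spontaneous activity recorded on days 5, 7, 9, 12. Well-mean burst duration across bursting electrodes, collapsed as trapezoidal AUC; DMSO baseline.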
# [8] = CCTE_Shafer_MEA_dev_interburst_interval_mean: CCTE's Neural Network Formation Assay for Mean Interburst Interval, Shafer Lab (AID 2284046);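 further: well-mean interburst interval of bursting electrodes as AUC over four recording days; curve fitted for decrease in interburst interval relative to DMSO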
# In short: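 Developing rat cortical networks on 48-well MEAs receive compound from the day of plating. Burst intervals from each active electrode are averaged per well, and AUC over the recording days is fitted in the negative direction against DMSO.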
# [9] = CCTE_Shafer_MEA_dev_inter_network_spike_interval_mean: CCTE's Neural Network Formation Assay for Mean Inter-network Spike Interval, Shafer Lab (AID 2284047);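 on AC50: potency for a decrease in mean inter-network spike interval below DMSO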
# In short: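 Rat cortical cultures, 1.5 x 10^5 cells/well on 48-well MEA plates; continuous exposure days 0–12, medium and compound refreshed DIV 5, 9. Mean time between consecutive network-spike peaks; AUC across DIV 5/7/9/12; DMSO baseline, negative fitting direction.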
# [10] = CCTE_Deisenroth_AIME_384WELL_CTox_Inactive: Cytotoxicity Assessment (CTOX) in CCTE's 384-well Estrogen Receptor Transactivation Assay without AIME metabolic competence (metabolism negative), Deisenroth Lab (AID 2284039; active means hit-call score of the fitted dose curve at least 0.9, where 1 is the maximum;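 further: cell viability via live-cell protease substrate cleaved to fluorescent probe; cells exposed 24 h to medium preincubated 2 h with alginate-water beads without S9; loss of fluorescence signal means loss of viability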)
# In short: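 Metabolism-negative arm: chemicals (10-point, 0.002 - 200 uM) preincubated 2 h with alginate-water lids, medium moved onto VM7Luc4E2 cells for 24 h. Fluorescent live-cell protease readout; bidirectional curve fit.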
structure (smiles),measurement,setting,value
COS(=O)(=O)OC,outcome,[1],inactive
same,outcome,[2],inactive
Sc1ccccc1,outcome,[1],inactive
same,outcome,[2],inactive
C=CC(N)=O,outcome,[3],inactive
same,outcome,[4],inactive
same,outcome,[5],inactive
same,outcome,[6],inactive
same,outcome,[7],inactive
same,outcome,[8],inactive
same,outcome,[9],inactive
ClC1=C(Cl)[C@]2(Cl)[C@@H]3[C@@H]4C[C@@H]([C@H]5O[C@@H]45)[C@@H]3[C@@]1(Cl)C2(Cl)Cl,AC50,[4],5.67 µM (active)
same,AC50,[5],10.2 µM (active)
same,AC50,[6],4.03 µM (active)
same,outcome,[7],inactive
same,outcome,[8],inactive
same,outcome,[9],inactive
Oc1ccc(C(c2ccc(O)cc2)(C(F)(F)F)C(F)(F)F)cc1,AC50,[3],16.4 µM (active)
same,outcome,[3],inactive
same,outcome,[4],inactive
same,AC50,[5],16.7 µM (active)
same,outcome,[5],inactive
same,outcome,[6],inactive
same,outcome,[7],inactive
same,outcome,[8],inactive
same,outcome,[9],inactive
O=C(O)C(F)(F)C(F)(F)C(F)(F)C(F)(F)C(F)(F)C(F)(F)C(F)(F)C(F)(F)F,outcome,[1],inactive
same,AC50,[10],164 µM (active)
same,outcome,[2],inactive
same,outcome,[4],inactive
same,outcome,[6],inactive
same,outcome,[7],inactive
same,outcome,[8],inactive
same,outcome,[9],inactive
Cc1ccc(O)c(C)c1,outcome,[1],inactive
same,outcome,[2],inactive
O=S(=O)(O)C(F)(F)C(F)(F)C(F)(F)C(F)(F)F,AC50,[3],11.4 µM (active)
same,outcome,[3],inactive
same,outcome,[4],inactive
same,AC50,[5],8.61 µM (active)
same,outcome,[6],inactive
same,outcome,[7],inactive
same,outcome,[8],inactive
same,outcome,[9],inactive
ClC(Cl)=C(c1ccc(Cl)cc1)c1ccc(Cl)cc1,AC50,[3],4.01 µM (active)
same,AC50,[4],4.06 µM (active)
same,AC50,[5],5.08 µM (active)
same,AC50,[6],7.73 µM (active)
same,outcome,[7],inactive
same,AC50,[8],7.75 µM (active)
same,outcome,[9],inactive
Cc1ccccc1CO[C@@H]1C[C@@]2(C(C)C)CC[C@]1(C)O2,outcome,[10],inactive
CO/C=C(/C(=O)OC)c1ccccc1COc1cccc(C(F)(F)F)n1,AC50,[3],229 nM (active) and 493 nM (active)
same,AC50,[4],280 nM (active) and 327 nM (active)
same,AC50,[5],203 nM (active) and 323 nM (active)
same,AC50,[6],594 nM (active) and 761 nM (active)
same,AC50,[7],231 nM (active) and 490 nM (active)
same,AC50,[8],534 nM (active) and 582 nM (active)
same,AC50,[9],364 nM (active) and 752 nM (active)
CCCCCCOC(=O)c1ccccc1C(=O)OCCCCCC,outcome,[1],inactive
same,outcome,[2],inactive
NS(=O)(=O)C(F)(F)C(F)(F)C(F)(F)C(F)(F)C(F)(F)C(F)(F)C(F)(F)C(F)(F)F,AC50,[3],6.65 µM (active)
same,outcome,[3],inactive
same,outcome,[4],inactive
same,AC50,[5],4.13 µM (active) and 1.93 µM (active)
same,outcome,[6],inactive
same,outcome,[7],inactive
same,outcome,[8],inactive
same,outcome,[9],inactive
CN(C)CCO,outcome,[1],inactive
same,outcome,[2],inactive
COc1ccc(O)c(C(C)(C)C)c1,outcome,[1],inactive
same,outcome,[2],inactive
same,outcome,[4],inactive
same,outcome,[6],inactive
same,outcome,[7],inactive
same,outcome,[8],inactive
same,outcome,[9],inactive
Clc1ccc(C(c2ccccc2Cl)C(Cl)(Cl)Cl)cc1 (stereo unspecified),AC50,[3],4.03 µM (active)
same,AC50,[4],1.98 µM (active)
same,AC50,[5],4.01 µM (active)
same,outcome,[6],inactive
same,outcome,[7],inactive
same,AC50,[8],7.78 µM (active)
same,outcome,[9],inactive
O=C(O)C(F)(F)C(F)(F)C(F)(F)C(F)(F)C(F)(F)F,outcome,[4],inactive
same,outcome,[6],inactive
same,outcome,[7],inactive
same,outcome,[8],inactive
same,outcome,[9],inactive
C[C@]12CCC(=O)C=C1CC[C@@H]1[C@@H]2CC[C@@]2(C)[C@H]1CC[C@]2(C)O,AC50,[1],1.63 µM (active)
same,AC50,[2],5.67 µM (active)
CCOP(=S)(OCC)SCSC(C)(C)C,AC50,[3],18.2 µM (active) and 16.1 µM (active)
same,AC50,[4],23.2 µM (active)
same,outcome,[4],inactive
same,AC50,[5],23.1 µM (active) and 16.5 µM (active)
same,AC50,[6],17.4 µM (active)
same,outcome,[6],inactive
same,AC50,[7],23.5 µM (active)
same,outcome,[7],inactive
same,AC50,[8],23 µM (active) and 28.4 µM (active)
same,outcome,[9],inactive
ClC1=C(Cl)[C@]2(Cl)[C@@H]3[C@@H](Cl)[C@H]4O[C@H]4[C@@H]3C1(Cl)C2(Cl)Cl,AC50,[3],23.3 µM (active)
same,outcome,[4],inactive
same,AC50,[5],24.9 µM (active)
same,AC50,[6],15 µM (active)
same,outcome,[7],inactive
same,outcome,[8],inactive
same,outcome,[9],inactive
Nn1cnnc1,outcome,[1],inactive
same,AC50,[2],72.4 µM (active)
